{"source": "PubChem BioAssay (EPA / NIEHS)", "note": "Calls of active or inactive are those of the source. The calls were made as follows: active = hit-call score of the fitted dose curve at least 0.9, where 1 is the maximum; inactive = score below 0.9.", "data": [{"assay": "STM_H9_CystineISnorm_perc: Stemina devTOX quickPredict H9 human embryonic stem cell (hESC)-based Assay for Cystine (CYSS) Metabolite Biomarker, Normalized (AID 2283713)", "text": "STM_H9_secretome utilizes undifferentiated H9 cells to measure relative changes in two metabolites, ornithine (ORN) and cystine (CYSS) in the secretome, targeting a critical drop in the ORN/CYSS ratio as a biomarker for developmental toxicity.STM_H9_CystineISnorm_perc is one of 10 components calculated in the STM_H9_secretome assay. It measures the integrated area of the endogenous cystine normalized to the spiked-in isotopically labeled standard and to the median value of the 0.1% DMSO neutral control treatment using UPLC-HRMS technology.Data from the assay component STM_H9_CystineISnorm_perc was analyzed at the assay endpoint STM_H9_CystineISnorm_perc in the positive analysis fitting direction relative to DMSO as the negative control and baseline of activity. Using a type of binding reporter, gain or loss-of-signal activity can be used to understand relative metabolite change.\nH9 hESCs maintained in a pluripotent state were exposed to test compound for 72h with chemical replenishment with media replacement every 24h. Cell-conditioned media from the final 24-h treatment period was collected for analysis of the targeted biomarker, and cell viability of the corresponding cell layer was assessed. The chemical library was tested in blinded fashion. Each test plate included 1uM Methotrexate (MTX; Selleck Chemicals, Houston, Texas) as a positive reference, 5 nM MTX as a negative reference, 0.1% DMSO as the neutral (vehicle) control, and sample-level media blanks.H9 cell-conditioned media from the final 24-h treatment period was collected for analysis of the targeted biomarker and cell viability was measured from the corresponding cell layer. Cell viability was measured using the CellTiter-Fluor assay (Promega, Madison, Wisconsin) based on proteolytic cleavage of a substrate to fluorescent signal proportional to the number of living cells. The cell viability Relative Fluorescence Unit (RFU) was background corrected and normalized to mean RFU of the neutral control (0.1% DMSO). The collected H9-cell-conditioned media samples were processed for targeted biomarker analysis as described (Palmer et al., 2013). Briefly, spent media samples were deproteinized (40% acetonitrile) and processed for UPLC-HRMS. Data acquisition was performed using 4 separate UPLC-HRMS systems, consisting of an Agilent 1290 Infinity LC system (Agilent Technologies) interfaced with an Agilent high-resolution mass spectrometer (models G6520A, G6520B, G6530A, and G6224A). A Waters Acquity UPLC BEH Amide column (2.1mm x 50mm, 1.7lm particle size; Waters, Milford, Massachusetts) maintained at 40C was applied for separation of metabolites using a 6.5min solvent gradient with 0.1% formic acid in water and 0.1% formic acid in acetonitrile (1.0ml/min flow rate). Data were acquired using MassHunter Acquisition software (version B 04.00, Agilent Technologies). The extracted ion chromatogram (EIC) areas for ORN, CYSS, and their respective spike-in C13-standards were determined using the Agilent MassHunter Quantitative Analysis software, version B.05.00 or newer (Agilent Technologies), and data were normalized as described in Palmer et al. (2017).", "values": [{"smiles": "Cc1ncc([C@@H](CCCCCCc2ccc3c(n2)NCCC3)CC(=O)O)cn1", "AC50": "0.0101 µM (active)"}, {"smiles": "CC[C@H](C)C(=O)O[C@H]1C[C@H](O)C=C2C=C[C@H](C)[C@H](CC[C@@H](O)C[C@@H](O)CC(=O)O)[C@H]21", "outcome": "inactive"}, {"smiles": "COc1cc2c(c(OC)c1OC)-c1ccc(OC)c(=O)cc1[C@@H](NC(C)=O)CC2", "AC50": "0.0121 µM (active)"}, {"smiles": "CCCCN1C(=O)[C@@H]([C@H](O)C2CCCCC2)NC(=O)C12CCN(Cc1ccc(Oc3ccc(C(=O)O)cc3)cc1)CC2", "AC50": "2.26 µM (active)"}, {"smiles": "CCN(CC)C(=S)SSC(=S)N(CC)CC", "AC50": "0.682 µM (active)"}, {"smiles": "COS(C)(=O)=O", "AC50": "62.6 µM (active)"}, {"smiles": "Cn1cc[nH]c1=S", "AC50": "37.7 µM (active)"}, {"smiles": "CC(C)C(=O)Nc1ccc([N+](=O)[O-])c(C(F)(F)F)c1", "AC50": "31.6 µM (active)"}, {"smiles": "OCCNCCO", "AC50": "22.2 µM (active)"}, {"smiles": "CCCCCCCCCC", "outcome": "inactive"}, {"smiles": "CCCC(CCC)C(=O)O", "AC50": "242 µM (active)"}, {"smiles": "OC(Cn1cncn1)(Cn1cncn1)c1ccc(F)cc1F", "outcome": "inactive"}, {"smiles": "Cn1c(=O)c2[nH]cnc2n(C)c1=O", "outcome": "inactive"}, {"smiles": "NC(=O)N1c2ccccc2C=Cc2ccccc21", "AC50": "4.32 µM (active)"}, {"smiles": "O=c1[nH]cnc2c1ncn2[C@H]1CC[C@@H](CO)O1", "outcome": "inactive"}, {"smiles": "C[C@]12C=CC(=O)C=C1CC[C@H]1[C@@H]3C[C@@H](O)[C@](O)(C(=O)CO)[C@@]3(C)C[C@H](O)[C@@]12F", "outcome": "inactive"}, {"smiles": "Cc1nc(-c2ccccn2)ncc1C(=O)Nn1cc(C)c2cc(F)ccc21", "outcome": "inactive"}, {"smiles": "NC(=O)NN=Cc1ccc([N+](=O)[O-])o1", "outcome": "inactive"}, {"smiles": "O=C1CN(N=Cc2ccc([N+](=O)[O-])o2)C(=O)N1", "AC50": "5.91 µM (active)"}, {"smiles": "O=S1(=O)CCCO1", "AC50": "83 µM (active)"}, {"smiles": "Nc1ccn([C@@H]2O[C@H](CO)[C@@H](O)[C@@H]2O)c(=O)n1", "AC50": "0.142 µM (active)"}]}]}
